Measurements published in PubChem BioAssay.
Values without a mark were called inactive.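 The calls were made as follows: active = inhibition at or above 50% relative to wild type and mutant plate controls; inactive = inhibition below 50%.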

Assay: loss of swimming-algae plug formation – whole organism, Chlamydomonas reinhardtii, WT vs cilia-less mutant, absorbance, 96-well, primary screen (AID 463189);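 also: 0% = wild type cc124 cells in DMSO and 100% = ciliumless bld1 mutant cells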
Conditions: Chlamydomonas reinhardtii gravitaxis, OD600 absorbance, 2 days; at 10 µM; active compounds read high

SMILES | inhibition [%]
Fc1ccc(C(OCCCc2cnc[nH]2)c2ccc(F)cc2)cc1 | -0.416
O=c1c(-c2ccc(O)cc2)coc2cc(O)ccc12 | -7.57
CC(=O)[C@H]1CCC2C3CC=C4C[C@@H](OS(=O)(=O)O)CC[C@]4(C)C3CC[C@@]21C (stereo not given in full) | 4.69
O=C1Cc2c([nH]c3ccc(Br)cc23)-c2ccccc2N1 | -1.32
COc1cccc(-c2cc(=O)c3ccccc3o2)c1N | 0.351
O=C(O)CC1CCCc2ccccc2C1O (stereo not given) | 4.59
Ic1ccc(N2CCN(Cc3c[nH]c4ncccc34)CC2)cc1 | 7.68
Cn1c(=O)c2[nH]c(C3CCCC3)nc2n(C)c1=O | -2.05
O=C(O)CCC(=O)N1CCCC1C(=O)O (stereo not given) | 0.347
NCCCCC(=O)O | 9.64
Cc1ccc([N+](=O)[O-])cc1S(=O)(=O)N(C)C | -11.4
CC(=O)O[C@H]1C(=O)[C@@]2(C)C([C@H](OC(=O)c3ccccc3)[C@]3(O)C[C@H](OC(=O)[C@H](O)[C@@H](NC(=O)c4ccccc4)c4ccccc4)C(C)=C1C3(C)C)[C@]1(OC(C)=O)CO[C@@H]1C[C@@H]2O (stereo not given in full) | 8.47
NCCS(=O)(=O)O | 8.8
NC(=O)C1=CN(C2OC(COP(=O)(O)OP(=O)(O)OC[C@H]3O[C@@H](n4cnc5c(N)ncnc54)C(OP(=O)(O)O)[C@H]3O)C(O)C2O)C=CC1 (stereo not given in full) | -0.493
CCCCCCCCCCCCCCCC(=O)OC(CC(=O)O)C[N+](C)(C)C (stereo not given) | 2.15
CN1C[C@H](C(=O)N[C@]2(C)O[C@@]3(O)[C@@H]4CCCN4C(=O)[C@H](Cc4ccccc4)N3C2=O)C[C@@H]2c3cccc4[nH]cc(c34)C[C@H]21 | -12.5
CCSC(=N)N | 4.79
COc1[nH]c2ccc(F)cc2c1C(=O)OCC1CCN(CCNS(C)(=O)=O)CC1 | -12.7
O=C(O)Cc1ccc(O)c(O)c1 | 5.56
Nc1nc(SCc2ccc([N+](=O)[O-])cc2)c2ncn([C@@H]3O[C@H](CO)[C@H](O)C3O)c2n1 (stereo not given in full) | -2.89

SMILES | inhibition [%]
Nc1ncnc2c1ncn2[C@@H]1O[C@H](COP(=O)(O)OP(=O)(O)OP(=O)(O)OP(=O)(O)OC[C@@H]2O[C@H](n3cnc4c(N)ncnc43)C(O)[C@@H]2O)[C@H](O)C1O (stereo not given in full) | 15
CCC1(O)CC2CN(CCc3c([nH]c4ccccc34)[C@@](C(=O)OC)(c3cc4c(cc3OC)N(C)C3[C@]45CCN4CC=C[C@@](CC)([C@@H](OC(C)=O)[C@]3(O)C(=O)OC)[C@H]45)C2)C1 (stereo not given in full) | 4.61
NCCC(=O)NCCc1cnc[nH]1 | 3.88
N[C@@H](CS(=O)O)C(=O)O | 7.29
N[C@H]1CONC1=O | 6.36
CCn1cc(C(=O)O)c(=O)c2cc3c(cc21)OCO3 | 1.71
N[C@@H](CCCC(=O)O)C(=O)O | 6.53
O=C(O)[C@@H]1C[C@H](C(=O)O)N1 | 1.3
NC(Cc1ccc(Cl)cc1)C(=O)O (stereo not given) | -1.92
COc1ccc(NC(=O)c2ccc(-c3ccc(-c4noc(C)n4)cc3C)cc2)cc1N1CCN(C)CC1 | 47.6
C[C@@H]1C(=O)NC2=Nc3cccc(Cl)c3CN21 | 1.72
Oc1ccc(-c2nc(-c3ccc(F)cc3)c(-c3ccncc3)[nH]2)cc1 | 7.36
CC(C)C[C@H](NC(=O)[C@H](O)[C@H](N)Cc1ccccc1)C(=O)O | -10.7
NCCC1CCCC(CCN)N1 (stereo not given) | 5.08
CN=c1nc(-c2ccccc2)n(-c2ccccc2)s1 | 13
O=C1NC(c2cccc([N+](=O)[O-])c2)=CCN1c1ccccc1O | -0.979
COc1cc2nc(N3CCN(C(=O)OCc4ccccc4)C(C(=O)NC(C)(C)C)C3)nc(N)c2cc1OC (stereo not given) | -7.21
c1ccc(-c2ccccn2)nc1 | 1.35
CCC1(C)CC(=O)NC1=O (stereo not given) | 1.95
CC(C)COC(=O)OCN1C(=O)CN(CCN2CC(=O)N(COC(=O)OCC(C)C)C(=O)C2)CC1=O | 5.88
